Data reported in PubChem BioAssay (NCATS).
Where “and” joins values, the source holds several entries; their conditions need not be identical. Equal values may be shown once. Results filed as inconclusive are left out. Entries that show only a call come without a potency. Calls of active or inactive are those of the source. Unless noted, the call rests on the fitted dose curve; in most records, active means well fitted curve in the direction sought with a large enough effect; inconclusive means small, poorly fitted or top-dose-only effect, or another doubt; inactive means no such curve, though single readings can be large; an effect the other way counts as inactive or inconclusive.

Assays:
[1] = High-throughput drug toxicity screening in the BPDCN cell line Cal-1 (AID 1224825; call rule not given here); details: Cal-1 BPDCN cell viability, qHTS; at 45.8 µM (top of the series) unless noted
Method in brief: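 Cal-1 cells, 500 per well in phenol-red-free RPMI with 10% FBS, exposed to compounds for 48 hours at 37C, 5% CO2. Viability read by CellTiter-Glo luminescence; percent activity normalized to DMSO (100%) and 9.2 uM bortezomib final (0%).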

[2] = qHTS assay for measurement of the activity of small molecule inhibitors on Zika virus induced Caspase-3 activity in human iPSC derived neural progenitor cells (hNPCs) (AID 1224857); details: hNPCs ZIKV-induced caspase-3/7, Caspase-Glo luminescence, 6 h; series mostly up to 45.7 µM; further: nearly all actives have a fitted effect of over 65% in size; further: potency means the concentration at half of the fitted maximal effect
Method in brief: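 Quantitative HTS format: human iPSC neural progenitors, 1 h compound pretreatment, ZIKV 2 FFU/cell for 6 h at 37 C. Percent inhibition derived from luminescent caspase-3/7 signal between uninfected and infected controls.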

[3] = qHTS assay for measurement of the activity of small molecule inhibitors on Zika virus induced Caspase-3 activity in human astrocytoma cells (AID 1224859); details: SNB-19 ZIKV-induced caspase-3/7, luminescence, 6 h; series mostly up to 45.7 µM
Method in brief: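 Readout is luminescence from Caspase-Glo 3/7 added after a 6 h ZIKV infection (2 FFU/cell) of compound-pretreated (1 h) SNB-19 cells; data expressed as % inhibition versus uninfected and infected wells.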

[4] = qHTS Screen of the MIPE 4.0 Collection Against Ewings Sarcoma (RDES) (AID 1259252); details: RD-ES Ewing sarcoma viability, CellTiter-Glo, 48 h; series mostly up to 45.8 µM; further: nearly all actives have a fitted effect of over 35% in size; further: potency means the concentration at half of the fitted maximal effect
Method in brief: (§1)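 Log-phase cells in RPMI with 5% FBS attached for 4 h, then received compounds as a titration for 48 h at 37C, 5% CO2. Viability was read by CellTiter-Glo luminescence and normalized to DMSO and no-cell wells.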

[5] = qHTS Screen of the MIPE 4.0 Collection Against Ewings Sarcoma (TC71) (AID 1259253); details: TC71 Ewing sarcoma viability, CellTiter-Glo, 48 h; series mostly up to 45.8 µM; further: nearly all actives have a fitted effect of over 40% in size; further: potency means the concentration at half of the fitted maximal effect
Method in brief: as §1

[6] = qHTS Screen of the MIPE 4.0 Collection Against Ewings Sarcoma (EW8) (AID 1259255); details: EW8 Ewing sarcoma viability, CellTiter-Glo, 48 h; series mostly up to 45.8 µM; further: nearly all actives have a fitted effect of over 35% in size; further: potency means the concentration at half of the fitted maximal effect
Method in brief: as §1

[7] = qHTS Screen of the MIPE 4.0 Collection Against Ewings Sarcoma (TC32) (AID 1259256); details: TC32 Ewing sarcoma viability, CellTiter-Glo, 48 h; series mostly up to 45.8 µM; further: nearly all actives have a fitted effect of over 45% in size; further: potency means the concentration at half of the fitted maximal effect
Method in brief: as §1

[8] = P-glycoprotein substrates identified in KB-8-5-11 adenocarcinoma cell line, qHTS therapeutic library screen (AID 1346987); details: KB-8-5-11 (P-gp overexpressing) viability, CellTiter-Glo, 72 h; series mostly up to 44.5 µM; further: nearly all actives have a fitted effect of over 65% in size; further: potency means the concentration at half of the fitted maximal effect
Method in brief: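 KB-8-5-11, a colchicine-selected P-gp-overexpressing KB-3-1 subline, was grown without colchicine for the assay. Cells were seeded at 500 cells/well, dosed in concentration-response and incubated 72 h at 37 degree C, 5% CO2. Viability was read by CellTiter-Glo luminescence.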

[9] = NS1 protein of Zika virus - qHTS assay to identify small molecule inhibitors in human HEK 293 cells (AID 1347053); details: HEK293 ZIKV MR766 infection, NS1 TR-FRET, 24 h; series mostly up to 46.1 µM; further: nearly all actives have a fitted effect of over 55% in size; further: potency means the concentration at half of the fitted maximal effect
Method in brief: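 Inhibition of NS1 expression was scored in HEK 293 cells given compound 1 h ahead of MR766 virus (MOI = 0.5). Following 24 h at 37 C, two anti-NS1 antibodies generated a TR-FRET signal, scaled between uninfected and infected controls.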

[10] = qHTS of pediatric cancer cell lines to identify multiple opportunities for drug repurposing: Primary screen for TC32 cells (AID 1347089); details: TC32 Ewing sarcoma viability, CellTiter-Glo luminescence, 48 h; series mostly up to 45.8 µM; further: nearly all actives have a fitted effect of over 60% in size; further: potency means the concentration at half of the fitted maximal effect
Method in brief: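 Measured quantity: luminescence from CellTiter-Glo, reflecting metabolically active TC32 cells following 48 h of compound. Curves came straight from multi-point titrations, with 8 or 11 points in primary and 11 in confirmatory screening.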

[11] = qHTS of pediatric cancer cell lines to identify multiple opportunities for drug repurposing: Primary screen for DAOY cells (AID 1347090); details: DAOY medulloblastoma viability, CellTiter-Glo luminescence, 48 h; series mostly up to 46 µM; further: nearly all actives have a fitted effect of over 55% in size; further: potency means the concentration at half of the fitted maximal effect
Method in brief: (§2)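 Viability measured as metabolically active cells via CellTiter-Glo luminescence following 48 hours of compound exposure, 11-point dilutions in confirmatory testing. 500-1,000 cells/well plated 5 hours before dosing; controls were DMSO and 2.3 µM bortezomib.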

[12] = qHTS of pediatric cancer cell lines to identify multiple opportunities for drug repurposing: Primary screen for SJ-GBM2 cells (AID 1347091); details: SJ-GBM2 viability, CellTiter-Glo luminescence, 48 h; series mostly up to 46 µM; further: potency means the concentration at half of the fitted maximal effect
Method in brief: as §2

[13] = qHTS of pediatric cancer cell lines to identify multiple opportunities for drug repurposing: Primary screen for A673 cells (AID 1347092); details: A673 Ewing sarcoma viability, CellTiter-Glo ATP luminescence, 48 h; series mostly up to 46 µM; further: nearly all actives have a fitted effect of over 45% in size; further: potency means the concentration at half of the fitted maximal effect
Method in brief: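 Cells are plated, rested 5 h, dosed by pintool, incubated 48 h, then lysed with CellTiter-Glo and read by luminescence. DMSO is the neutral control; bortezomib at 2.3 uM final is the positive control.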

[14] = qHTS of pediatric cancer cell lines to identify multiple opportunities for drug repurposing: Primary screen for BT-37 cells (AID 1347094); details: BT-37 viability, CellTiter-Glo luminescence, 48 h; series mostly up to 57.3 µM; further: potency means the concentration at half of the fitted maximal effect
Method in brief: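 500-1,000 cells/well; 5 h pre-incubation 37 °C/5% CO2; compound pinned; 48 h; CellTiter-Glo, 15 min RT; luminescence. MIPE 11-pt from 0.78 nM, NPC 8-pt from 0.59 nM final. Bortezomib 2.3 µM final as positive control.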

[15] = qHTS of pediatric cancer cell lines to identify multiple opportunities for drug repurposing: Primary screen for SK-N-MC cells (AID 1347093); details: SK-N-MC viability, CellTiter-Glo luminescence, 48 h; series mostly up to 46 µM; further: potency means the concentration at half of the fitted maximal effect
Method in brief: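 Metabolically active cells were quantified by ATP-dependent luminescence (CellTiter-Glo, 15 min at room temperature) following 48 h treatment. Cells had been plated at 500-1,000 per well and settled for 5 h beforehand.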

Row | Compound | viability (% of control) [1] | Potency [2] | Potency [3] | Potency [4] | Potency [5] | Potency [6] | Potency [7] | Potency [8] | Potency [9] | Potency [10] | Potency [11] | Potency [12] | Potency [13] | Potency [14] | Potency [15]
1 | C[C@@H](NCc1cc2ccccc2[nH]1)c1cccc2ccccc12 | 108% | inactive | inactive | inactive | inactive | inactive | inactive | inactive | inactive | inactive | inactive | inactive | inactive | inactive | 
2 | CCCCOc1ccc(C(=O)Nc2ccc(F)cc2F)cc1 | 105% | inactive | inactive | inactive | inactive | inactive | inactive | inactive | inactive | inactive | inactive | inactive |  | inactive | 
3 | Nc1nc2c(c(=O)[nH]1)N(C=O)[C@H](CNc1ccc(C(=O)N[C@@H](CCC(=O)O)C(=O)O)cc1)CN2 | 92.1% | inactive | inactive | inactive | inactive | inactive | inactive | inactive | inactive | inactive | inactive | inactive | 7430 nM (active) | 9680 nM (active) | inactive
4 | C#CCC(Cc1cnc2nc(N)nc(N)c2n1)c1ccc(C(=O)N[C@@H](CCC(=O)O)C(=O)O)cc1 (stereo partly drawn) | 36.9% | inactive | inactive | 37.2 nM (active) | 37.2 nM (active) | 37.2 nM (active) | 33.2 nM (active) | 0.0418 µM (active) | 132 nM (active) | 37 nM (active) | 118 nM (active) | 118 nM (active) | 29.6 nM (active) | 54.4 nM (active) | 23.5 nM (active)
5 | CCC[C@H]1C[C@H](C(=O)N[C@@H]([C@@H]2O[C@@H](SC)[C@@H](O)[C@@H](O)[C@@H]2O)[C@H](C)Cl)N(C)C1 | 128% | inactive | inactive | inactive | inactive | inactive | inactive | inactive | inactive | inactive | inactive | inactive | inactive | inactive | inactive
6 | C[C@@]12C(=O)OC(=O)[C@@]1(C)C1CCC2O1 | 3.87% | inactive | inactive | 2640 nM (active) | 4180 nM (active) | 2640 nM (active) | 2640 nM (active) | 5.26 µM (active) | 3720 nM (active) | 13100 nM (active) | 2960 nM (active) | 2090 nM (active) | 4690 nM (active) | 2170 nM (active) | 2350 nM (active)
7 | Cc1onc(-c2ccccc2)c1C(=O)N[C@@H]1C(=O)N2[C@@H](C(=O)O)C(C)(C)S[C@@H]12 | 120% | inactive | inactive | inactive | inactive | inactive | inactive | inactive | inactive | inactive | inactive |  | inactive |  | inactive
8 | C[C@]12CC[C@@H]3c4ccc(O)cc4CC[C@H]3[C@H]1CC[C@H]2O | 12.5% | inactive | inactive | 8330 nM (active) | 16600 nM (active) | 18700 nM (active) | 16600 nM (active) | 7.43 µM (active) | inactive | inactive | 18700 nM (active) | 16600 nM (active) | 2960 nM (active) | 27300 nM (active) | 10500 nM (active)
9 | O=C(O)C(=O)Nc1cccc(C2=NN=N[N]2)c1 | 113% | inactive | inactive | inactive | inactive | inactive | inactive | inactive | inactive | inactive | inactive | inactive | inactive | inactive | inactive
10 | CC(C)C[C@H](NC(=O)[C@@H](NC(=O)c1cccc(-c2ccccc2)n1)[C@@H](C)O)B(O)O | 4.67% | inactive | inactive | 59 nM (active) | 74.3 nM (active) | 37.2 nM (active) | 66.2 nM (active) | 833 nM (active) and 820 nM (active) | 132 nM (active) | 466 nM (active) | 59 nM (active) | 41.8 nM (active) | 187 nM (active) | 96.8 nM (active) | 23.5 nM (active)
11 | CN(C)c1ccc(C(=O)NCCCCCCC(=O)NO)cc1 | 4.88% | inactive | inactive | 662 nM (active) | 590 nM (active) | 526 nM (active) | 296 nM (active) | 3.72 µM (active) | inactive | 2620 nM (active) | 2350 nM (active) | 743 nM (active) | 1180 nM (active) | 153 nM (active) | 
12 | O=C(O)[C@H](CC(=O)N1C[C@@H]2CCCC[C@H]2C1)Cc1ccccc1 | 89.5% | 23500 nM (active) | inactive | inactive | inactive | inactive | inactive | inactive | inactive | inactive | inactive | inactive | inactive | inactive | 
